Bioassay records deposited in PubChem BioAssay by National Center for Advancing Translational Sciences (NCATS).
D3 antag: blocks the human D3 dopamine receptor | P35462 | D3R cells, DiscoveRx beta-arrestin luminescence, antagonist mode; active compounds read low | max response, negative = inhibition, % | 2.5% of 360,000 active | AID 652054; in the data active = max response below about -50%; inconclusive = no clear call, values can overlap the other calls; also: % is scaled to controls: 0 for no effect and ±100 for the full control effect
Target sequence (P35462 whole entry, looked up): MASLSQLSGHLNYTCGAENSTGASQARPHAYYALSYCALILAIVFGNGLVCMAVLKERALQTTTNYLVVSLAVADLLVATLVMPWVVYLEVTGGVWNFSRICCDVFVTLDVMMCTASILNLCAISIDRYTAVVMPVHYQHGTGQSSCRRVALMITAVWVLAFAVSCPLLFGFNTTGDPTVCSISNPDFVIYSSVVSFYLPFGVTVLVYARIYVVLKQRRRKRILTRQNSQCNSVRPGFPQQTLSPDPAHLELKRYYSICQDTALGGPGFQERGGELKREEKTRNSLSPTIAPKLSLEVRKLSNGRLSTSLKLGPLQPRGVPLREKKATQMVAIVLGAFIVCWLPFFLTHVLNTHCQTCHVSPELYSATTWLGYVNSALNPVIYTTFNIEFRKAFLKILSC
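Cells plated overnight at 1500 cells/well, then exposed to library compounds with dopamine controls for 90 minutes at 37 degrees C. DiscoveRx reagent added for 30–60 minutes at room temperature; luminescence read, quantitative HTS format.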
a7 integrin act: activates integrin-mediated alleviation for muscular dystrophy; 0.064% of 350,000 active; alpha7betagal myoblasts, beta-gal FDG fluorescence, 48 h; Potency, µM (titrated, usually from 38.3 µM), inactives show at the top dose activation, most hits filed as activators; active = well fitted activation curve with a large enough effect; inconclusive = small, poorly fitted or top-dose-only effect; inactive = no such curve, though single readings can be large or run the other way;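 also: potency is read from the fitted curve at half-maximal effect; 100% = response of the positive control SU9516; nearly all actives have a fitted effect of over 60% in size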
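Alpha7betagal+/- myoblasts (passage 13) were plated 16-24 hr, then exposed to compounds (1:260 dilution of DMSO stock) for 48 hours at 37C. After MPER lysis, β-galactosidase reporter activity was read as FDG fluorescence (ex 480/em 540) after 30 minutes.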
D3 ag: activates the human D3 dopamine receptor; 0.58% of 410,000 active; D3R DiscoveRx beta-arrestin cells, luminescence, 90 min; P35462; max activation, %; in the data active = max activation above about 30%; also: 0% is about no effect
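Cells at 1500/well, incubated overnight, then treated with pinned compounds (dopamine as control) for 90 min at 37 degrees C. DiscoveRx reagent added for 30 - 60 minutes at room temperature; luminescence read.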
* hit, by the source's call; u = inconclusive; x = no result shown; [ ] = another dose, or the depositor's remark. Only some compounds are listed: those with a hit (about 2.9% of all), similar ones and a draw of the others.

SMILES	D3 antag	a7 integrin act	D3 ag
CCOC(=O)C1=C(SCC)c2cc3c(n2C1=O)CCCC3	-56.7*	20.3%	-6.7
O=C(NCCCCc1ccccc1)C1CC(c2ccc(C(F)(F)F)cc2)=NO1 (stereo unspecified)	53.0	-11.2%	57.9*
COc1ccc(NC2CCCN(C(=O)CCN3CCCO3)C2)cc1 (stereo unspecified)	23.3	-31.7%	1.4
Cc1c(C(=O)NCc2ccc(C(F)(F)F)cc2)sc(=O)n1Cc1cccc(F)c1	-24.7	x	-1.5
COc1ccc(C(=O)Nc2cc(C(=O)c3ccccc3)c(C)oc2=O)cc1	-61.9*	-62.3%	-7.5
COc1ccc(S(=O)(=O)NC(=O)C2(C)CCN2C(=O)C2CC2)cc1 (stereo unspecified)	-5.2	x	3.5
CCCNc1nc2ccccc2n2c(C)nnc12	18.3	u	12.1
CC(=O)c1ccccc1OCCCCN1CCCCC1	-77.1*	-8.6%	-19.3
CN(CC(=O)Nc1ccccc1Cl)C(=O)COC(=O)c1nc(Cl)c(Cl)c(Cl)c1Cl	-67.1*	-33.8%	-6.1
Cn1cc(CN2CCC(C(=O)NC(c3ccc(-c4ccccc4)cc3)c3cnccn3)CC2)c2ccccc21 (stereo unspecified)	u	x	-22.5
O=S(=O)(c1ccccc1)c1nc(-c2ccccc2)oc1N1CCCC1	7.1	-19.4%	13.1
O=C(Nc1cccc(S(=O)(=O)N2CCOCC2)c1)c1ccc2c(=O)n3c(nc2c1)CCCCC3	27.2	-52.8%	4.5
COc1ccc(CCC(=O)O)c(O)c1	22.7	3.3%	4.9
CCN(c1ccccc1)S(=O)(=O)c1nnc(NC(=O)CC(C)C)s1	-65.9*	5.9%	-12.2
CC(=O)N(Cc1ccc(F)cc1)c1cccc(C)c1C	24.1	26.2%	1.4
Cc1ccc(NS(=O)(=O)c2ccc3c(c2)NC(=O)CC(=O)N3)cc1C	-0.3	-10.1%	0.6
Nc1ccn(CC(=O)NCCNc2ccc([N+](=O)[O-])cn2)c(=O)n1	6.8	6.4%	98.5*
COC(=O)c1c(NC(=O)C(C)C)sc2c1C(C(=O)OC)CC2 (stereo unspecified)	u	4.6%	-1.6
CCc1cccc(C)c1NC(=O)c1ccc2c(c1)CCN2S(=O)(=O)CC	x	x	-4.2
COc1cc(C(CCN2CCCC(C)C2)c2c(OC)cc(OC)c3c2OC(=O)CC3c2ccc(N(C)C)cc2)cc(OC)c1OC (stereo unspecified)	-59.5*	17.4%	-22.3
Oc1oc(-c2ccccc2)nc1C=Nc1ccccc1	-16.1	-11.9%	-7.9
CCOC(=O)C1=C(C)N=c2s/c(=C/c3cccc([N+](=O)[O-])c3O)c(=O)n2C1c1ccc(OC)cc1OC (stereo unspecified)	-55.0*	19.0%	-20.7
C=CCSc1nnc(NC(=O)COc2ccc3ccccc3c2)s1	-65.9*	13.9%	-1.8
CC(C)CCNC(=O)NC(=O)CN1C(=O)NC2(CCCCC2)C1=O	-2.5	-1.1%	1.7
CCn1c(C(=O)OC)cc2c1ccn2-c1ccc(F)cc1	-77.4*	-52.6%	4.3
SMILES	D3 antag	a7 integrin act	D3 ag
CN[C@@H]1[C@H](O[C@H]2[C@H](O[C@H]3[C@H](O)[C@@H](O)[C@H](N=C(N)N)[C@@H](O)[C@@H]3N=C(N)N)O[C@@H](C)[C@]2(O)C=O)O[C@@H](CO)[C@H](O)[C@H]1O	x	x	1.4
Cc1[nH]nc(C(=O)NN=Cc2ccccc2Cl)c1N=NN(C)C	-80.7*	-54.7%	-10.8
COC(=O)c1ccccc1NC(=O)C1CCCCC1C(=O)O (stereo unspecified)	-23.5	3.4%[7.66 µM]	-8.8
CCC(C)N(C(=O)c1csnn1)C(C(=O)NC1CCCC1)c1ccc(F)cc1 (stereo unspecified)	-8.2	5.5%	-3.1
CCCOc1ccccc1C(=O)Nc1ccc(-c2nc3ccc(C)cc3s2)cc1	x	x	-9.0
CCC(=O)Nc1sc2c(c1C#N)CCC2	-5.9	u	-6.4
COc1ccc(CNC(=O)Cn2cncn2)cc1OC	9.9	5.7%	3.2
CCC1(c2ccccc2)NC(=O)N(CC(=O)Nc2cc(Cl)ccc2N2CCOCC2)C1=O (stereo unspecified)	7.4	-15.4%	-23.9
COc1ccc(NC(=O)CN(C)CC(=O)NC2CCC(C)CC2)cc1 (stereo unspecified)	-5.4	13.8%	-4.1
CCN(c1ccccc1)S(=O)(=O)c1cccc(C(=O)OCc2nc3sc(C)c(C)c3c(=O)[nH]2)c1	-12.2	-7.2%	-9.6
CC1CCN(C(C)C(=O)Nc2ccccc2-c2ccccc2)CC1 (stereo unspecified)	-56.0*	-41.4%	-6.0
Cc1ccc(OCCC(=O)OCC(=O)Nc2ccc(Cl)cn2)cc1	0.0	2.8%	-0.2
O=S1(=O)N=C(N/N=C/c2ccco2)c2ccccc21	3.6	8.2%	1.3
CCCCN(C(=O)c1cccc(-c2ccc(OC(C)=O)cc2)c1)c1c(N)n(CCC)c(=O)[nH]c1=O	5.0	31.0%	1.3
CCC(C)NCCCOc1cc(Cl)ccc1Cl (stereo unspecified)	-77.1*	-9.7%	-6.0
CCOc1ccc2[nH]c(SCC(=O)OC)c([N+](=O)[O-])c2c1	-53.4*	0.4%	-12.6
CCN1CCc2nc(N)sc2C1	18.9	-4.8%	40.2*
Cc1ccc(NC2CCCN(C(=O)c3cnc4ccccn4c3=O)C2)cc1C (stereo unspecified)	13.5	17.2%	3.3
CCOC(=O)N1CCC(N(C(=O)Nc2cccc(OC)c2)C(C)CC)CC1 (stereo unspecified)	9.5	-2.7%	-8.1
Cc1ccc(C2=NN(CC(=O)NCc3ccco3)C(=O)CC2)cc1	-10.4	-12.0%	-0.8
Cc1ccc(-n2c(SCC(N)=O)nc3c(oc4ccccc43)c2=O)cc1	4.5	11.4%	-4.5
CCCCNC(=O)/C=C1\Sc2ccccc2NC1=O	-1.0	-10.6%	2.1
CCc1nc2c(OCc3ccc(Cl)cc3)cccn2c1N(C)C(=O)c1ccco1	-51.1*	x	-16.5
CCC1CCCCN1CC(O)COCc1cccc(OC)c1 (stereo unspecified)	-1.3	-10.2%	-3.5
Cc1c(C(=O)NCC(c2ccco2)N2CCCC2)sc2ccccc12 (stereo unspecified)	-64.3*	2.3%	-23.7
SMILES	D3 antag	a7 integrin act	D3 ag
Cn1cc(CNCc2ccccc2OCC(O)CN2CCc3ccccc3C2)cn1 (stereo unspecified)	-70.6*	-62.9%	-17.2
COc1ccc(/C=N/Nc2nnc(C)n2N)cc1OC	5.5	-31.5%	0.9
CC1(C)OC(=O)C(=CNC(=O)c2c(F)cccc2F)C(=O)O1	-18.4	12.2%	-1.9
O=C(/C=C/c1ccc(Cl)cc1)NC(=S)Nc1ccc(CN2CCOCC2)cc1	-64.7*	-46.3%	-11.4
CCC1CN(C(=O)N2CCC(C(=O)NCCC3=CCCCC3)CC2)c2ccccc2O1 (stereo unspecified)	x	x	-2.7
CCCN1C(=O)C2(/C(=C(\O)c3ccc4c(c3)OCCO4)C(=O)C(=O)N2CCCOC)c2ccccc21 (stereo unspecified)	15.8	-2.8%	-13.9
CCC(CC)C(=O)Nc1cccc(C(=O)NCCc2ccc(S(N)(=O)=O)cc2)c1	-9.5	1.3%	-4.4
CN(c1ccccc1)S(=O)(=O)c1ccc(C(=O)NCC(c2ccco2)N2CCCCC2)cc1 (stereo unspecified)	u	-14.1%	-15.5
CCOC(=O)C(=CNc1ccc(NC2=NCC(C)S2)cc1)C(=O)OCC (stereo unspecified)	111.3	-40.8%	11.5
CN1CCN(c2oc(-c3cccs3)nc2S(=O)(=O)c2ccccc2)CC1	u	-1.0%	-21.0
COc1ccc(-n2nc(C(=O)NCC(=O)N3CCCC3)c3ccccc3c2=O)cc1Cl	-5.4	-14.9%	-4.8
Cc1cc2c(cc1S(=O)(=O)CCC(=O)N1CCC(C)CC1)OCC(=O)N2	x	x	6.3
